Compounds with a hit are over-represented: about 11% of the library has one in this group of screens.
NIH3T3 tox = kills NIH 3T3 cells. NIH 3T3 viability, CellTiter-Glo ATP luminescence, 48-72 h. Potency, µM (top dose mostly 96.7 µM), most hits filed as inhibitors. hit rate 4.3% among 94,000. AID 1345082; note: nearly all actives have a fitted effect of over 55% in size
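Cells were seeded at 400 per well, treated with pin-transferred compound, and kept 48 or 72 hr at 37 °C before CellTiter-Glo addition and luminescence imaging of cellular ATP.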
hNpr1 antagonist = blocks ANP-stimulated signaling of human Npr1 receptor | P16066 | HEK293 hNpr1 GloSensor cGMP, ANP-stimulated luminescence | Potency, µM (doses to about 46.3 µM), usual class: inhibitors | hit rate 1.6% among 76,000 | AID 1347048; calls by dose curve; note: nearly all actives have a fitted effect of over 60% in size
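HEK293 cells stably expressing human Npr1 and cGMP GloSensor pGS-40F, loaded 2 h with 2% GloSensor reagent, given compound 30 min at room temperature. Luminescence read before and 20 min after 0.1 nM hNppA.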
HEK cytotox = kills HEK 293 cells. HEK 293 viability, ATP luminescence (CellTiter-Glo), 48-72 h. Potency, µM (series often up to 115 µM), hits mostly inhibitors. hit rate 6.6% among 94,000. AID 1345083; note: nearly all actives have a fitted effect of over 60% in size
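Luminescence from cellular ATP, measured with CellTiter-Glo, indicates HEK 293 viability. Cells plated at 250 cells/well are treated with compound for 48 or 72 hr at 37 degree Celsius before reagent addition.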
Luciferase inh = inhibitors of firefly (Photinus pyralis) luciferase; hit rate 2.5% among 76,000; purified P. pyralis luciferase, luminescence, biochemical; P08659; Potency, µM (doses to about 115 µM), most hits filed as inhibitors; note: nearly all actives have a fitted effect of over 65% in size
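Cell-free enzyme assay, 10nM P. pyralis luciferase, luciferin and ATP each at 10uM. Inhibition profiled over a 6-point titration, read as luminescence.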
Large screens that a line does not name were inactive. Unless noted, calls come from the whole dose curve; as a rule, active = well fitted curve in the direction sought with a large enough effect; inconclusive = small, poorly fitted or top-dose-only effect, or another doubt; inactive = no such curve, though single readings can be large; an effect the other way counts as inactive or inconclusive.

Fc1cc(Nc2ncc(-c3cccnc3)c3c2OCC3)cc(N2CCOCC2)c1	NIH3T3 tox inconclusive, HEK cytotox inconclusive, Luciferase inh inconclusive
CCc1nc2c(c(-c3ccc(O)cc3)n1)CN(Cc1ccc(C(F)(F)F)cc1)CC2	NIH3T3 tox inconclusive, HEK cytotox inconclusive
COc1ccc(-c2cc(C[C@H]3CNCC[C@H]3CC(=O)N3CCN(c4ccccc4OC)CC3)no2)cc1	NIH3T3 tox 14.1µM, HEK cytotox inconclusive
Cc1ccc(-n2c(C3CCN(C(=O)c4ccc(C)nc4)CC3)n[nH]c2=O)cc1	NIH3T3 tox 25µM
O=C(NCc1ccc(F)cc1)C1CCc2sc(C(=O)N3CCCC3)cc2C1 (centres undefined)	NIH3T3 tox inconclusive, HEK cytotox 50.1µM
O=C(NCC(F)(F)F)c1cc(C2CC2)nc2c1c(C1CCCN1)nn2-c1ccccc1 (centres undefined)	NIH3T3 tox 22.4µM, HEK cytotox inconclusive (no result: hNpr1 antagonist, Luciferase inh)
CN(C)c1cccc(-c2cnc(Nc3cncnc3)c3c2CCO3)c1	NIH3T3 tox inconclusive, HEK cytotox inconclusive
CN(C)c1ccc(NC(=O)c2cc(-c3ccc(C(F)(F)F)cc3)nc3c2cnn3C)cc1	none (no result: hNpr1 antagonist, Luciferase inh)
COc1ccc(CC(=O)NC2CCCN(Cc3ccc(-c4cccc(OC)c4)cc3)C2)cc1 (centres undefined)	NIH3T3 tox 35.5µM, HEK cytotox 25.1µM (no result: hNpr1 antagonist, Luciferase inh)
OC[C@@H]1CNC[C@H]1C1CCN(Cc2ccc(Cl)c(F)c2)CC1	NIH3T3 tox inconclusive, HEK cytotox 39.8µM
COc1cc2c(cc1-c1ccc(OC(F)(F)F)cc1)OCC(C)(C)CC2CO (centres undefined)	NIH3T3 tox inconclusive, HEK cytotox 22.4µM (no result: hNpr1 antagonist, Luciferase inh)
CN(Cc1ccccc1)Cc1cc(C[C@H]2CNCC[C@H]2CC(=O)NC2CCCCC2)no1	NIH3T3 tox 79µM, HEK cytotox inconclusive
CCn1ccnc1CN1CCCC1C(=O)Nc1ccc(-c2cccc(F)c2)cc1 (centres undefined)	NIH3T3 tox inconclusive, HEK cytotox 35.5µM
O=C(NC1CCN(Cc2cccc(-c3ccc(F)c(F)c3)c2)CC1)c1ccccc1F	NIH3T3 tox inconclusive, HEK cytotox 79µM (no result: hNpr1 antagonist, Luciferase inh)
O=C(NC1CCCC1)c1cc2c(s1)CCN(C(=O)c1ccc(F)cc1)C2	none
COc1ccc(CCNC(=O)c2cc(-c3cc(Cl)cc(Cl)c3)c3nncn3n2)cc1	none (no result: hNpr1 antagonist, Luciferase inh)
CN1CCCC2(C1)CN(Cc1cccnc1)c1ccc(C(=O)Nc3ccc(F)cc3)cc12 (centres undefined)	NIH3T3 tox inconclusive, HEK cytotox inconclusive
CC(C)C(=O)N1CCC(Oc2cnc3c(ccn3-c3cncnc3)c2)CC1	NIH3T3 tox inconclusive
OCC1CCN(c2ccc(-c3nc(CCCc4ccccc4)no3)cn2)CC1	NIH3T3 tox inconclusive, hNpr1 antagonist 13µM, HEK cytotox inconclusive, Luciferase inh inconclusive
COCC1CN(C)CC12CCN(Cc1ccc(C)o1)CC2 (centres undefined)	none
CCc1nncn1C1CCN(S(=O)(=O)c2cc(OC)ccc2OC)CC1	none
CC1=C[C@@H](CNC(C)C)[C@H](C(C)C)C[C@H]1Cc1nnc(-c2ccc([N+](=O)[O-])cc2)o1	NIH3T3 tox 89µM, HEK cytotox 79µM
Cc1cc(Cn2cc3c4c(cccc42)[C@H](CC(C)C)N[C@H](C(=O)NC2CCC2)C3)no1	NIH3T3 tox inconclusive, HEK cytotox 79.4µM
O=C1COc2ccc(-c3ccccc3F)nc2CN1Cc1ccccc1	NIH3T3 tox inconclusive, HEK cytotox inconclusive
Cc1ccc(NC(=O)Nc2cccc(-c3ccc(N4CCOCC4)nn3)c2)cc1	hNpr1 antagonist inconclusive, HEK cytotox inconclusive, Luciferase inh 0.63µM
COc1ccc2cc(C3CN(C(=O)c4ccc(C)cc4OC)CCO3)ccc2c1 (centres undefined)	NIH3T3 tox 44.7µM, hNpr1 antagonist inconclusive, HEK cytotox 22.4µM, Luciferase inh 22.4µM
COc1ccc(-c2[nH]nc3ncc(-c4ccccc4O)nc23)c(C)c1	NIH3T3 tox inconclusive, HEK cytotox 28µM
O=C1CC2(CCN(c3cnc4ccccc4n3)CC2)CN1CCCc1ccccc1	NIH3T3 tox inconclusive, hNpr1 antagonist inconclusive, HEK cytotox 35µM
O=C1CCN(CC(O)COc2ccccc2)c2ccc(F)cc2CN1CC1CC1 (centres undefined)	HEK cytotox inconclusive (no result: hNpr1 antagonist, Luciferase inh)

Source: PubChem
